Results on 20 compounds are retold here after PubChem BioAssay.

Values without a mark were called inactive. For some of these results: Results with a measured potency or affinity are listed apart. Active and inactive are the calls of the source. Unless noted, no rule for the calls is given here.

Assay [1] is described as follows: antimalarial activity against Dd2 strain (AID 2302;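 active = growth inhibition above 50% at the single 2 µM test dose, taken to imply half-maximal potency below 2 µM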;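 also: 0% = DMSO untreated growth and 100% = chloroquine plus artemisinin killed control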). Particulars: P. falciparum Dd2 in RBCs, LDH growth readout, 72 h; at 2 µM; active compounds read high.
Assay [2] is described as follows: human hepatoma cell viability loss – ATP luminescence, cytotoxicity control for P. falciparum antimalarial project, primary screen (AID 2303;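 active = inhibition above 50%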;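 also: 0% = DMSO wells and 100% = digitonin-killed cells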). The settings on record: HepG2 viability, 24-48 h, at 10 µM, active compounds read high.
For assay [3], the target named is L-lactate dehydrogenase (Plasmodium falciparum (isolate CDC / Honduras)) (UniProt Q27743). The assay can be described thus: PfLDH activity inhibition – cell lysate, 3D7 strain, counter-screen for P. falciparum growth inhibition project (AID 2304).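 Also: 0% = vehicle and 100% = reference inhibitor.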 Particulars: P. falciparum 3D7 crude extract, LDH APAD/NBT absorbance; at 2 µM; active compounds read high.
Sequence of L-lactate dehydrogenase (Plasmodium falciparum (isolate CDC / Honduras)) (Q27743 whole entry, looked up): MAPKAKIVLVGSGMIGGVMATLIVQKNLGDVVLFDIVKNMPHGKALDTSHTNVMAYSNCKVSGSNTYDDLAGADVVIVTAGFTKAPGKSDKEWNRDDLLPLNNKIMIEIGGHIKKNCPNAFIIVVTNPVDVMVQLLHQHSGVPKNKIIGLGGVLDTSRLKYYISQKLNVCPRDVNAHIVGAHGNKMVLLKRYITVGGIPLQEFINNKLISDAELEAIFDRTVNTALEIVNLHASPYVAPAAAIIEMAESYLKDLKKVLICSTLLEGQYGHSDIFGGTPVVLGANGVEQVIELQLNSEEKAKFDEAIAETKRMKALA
Assay [4] can be described thus: inhibition of 3D7 malaria parasite growth – strain 3D7 (AID 2306).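 Also: 0% = DMSO wells and 100% = chloroquine plus artemisinin control wells.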 The settings on record: P. falciparum 3D7 erythrocytic growth, LDH absorbance, 72 h; at 2 µM; active compounds read high.
The target in assay [5] is Calcium-dependent protein kinase 1 (Plasmodium falciparum (isolate 3D7)) (UniProt P62344). The assay can be described thus: PfCDPK1 kinase inhibitors, biochemical, TCAMS library (AID 1159585; cut-off not given, nearly all actives have IC50 up to about 0.98 µM;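 also: inhibitors leave more ATP so luminescence rises with inhibition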). Particulars: recombinant PfCDPK1, Kinase-Glo ATP depletion luminescence.
Sequence of Calcium-dependent protein kinase 1 (Plasmodium falciparum (isolate 3D7)) (P62344 whole entry, looked up): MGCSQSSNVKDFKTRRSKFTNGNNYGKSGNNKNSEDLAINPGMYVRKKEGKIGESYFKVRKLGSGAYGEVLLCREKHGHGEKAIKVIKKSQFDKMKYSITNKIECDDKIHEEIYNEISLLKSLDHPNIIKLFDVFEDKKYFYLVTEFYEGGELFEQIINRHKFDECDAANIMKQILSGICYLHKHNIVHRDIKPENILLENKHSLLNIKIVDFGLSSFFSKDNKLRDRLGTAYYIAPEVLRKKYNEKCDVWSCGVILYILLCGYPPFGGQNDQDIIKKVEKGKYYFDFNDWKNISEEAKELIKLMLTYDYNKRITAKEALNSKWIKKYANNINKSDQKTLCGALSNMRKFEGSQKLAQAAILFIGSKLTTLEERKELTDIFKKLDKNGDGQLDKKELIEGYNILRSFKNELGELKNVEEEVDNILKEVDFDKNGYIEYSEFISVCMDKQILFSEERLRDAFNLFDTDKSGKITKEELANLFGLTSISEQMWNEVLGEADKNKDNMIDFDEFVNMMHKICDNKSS
Assay [6] deals with Plasmodium falciparum protein kinase 6 (PK6, PF3D7_1337100) (UniProt Q8IDW1). The assay can be described thus: PfPK6 kinase inhibitors, biochemical, TCAMS library (AID 1159586). Particulars: recombinant PfPK6, Kinase-Glo ATP depletion luminescence.
Sequence of Plasmodium falciparum protein kinase 6 (PK6, PF3D7_1337100) (Q8IDW1 1-305): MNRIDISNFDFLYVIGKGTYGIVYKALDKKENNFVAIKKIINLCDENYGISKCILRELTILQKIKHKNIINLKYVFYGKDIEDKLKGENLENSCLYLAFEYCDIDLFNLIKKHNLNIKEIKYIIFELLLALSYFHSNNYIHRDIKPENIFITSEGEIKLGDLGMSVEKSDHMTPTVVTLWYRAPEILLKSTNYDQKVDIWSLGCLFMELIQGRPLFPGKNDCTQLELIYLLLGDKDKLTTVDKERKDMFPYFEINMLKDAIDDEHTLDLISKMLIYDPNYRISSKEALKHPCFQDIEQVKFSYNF
In assay [7] the target is Protein kinase 7 (PK7), Plasmodium falciparum 3D7 (PF3D7_0213400) (UniProt Q7YTF7). The assay can be described thus: inhibition of Plasmodium PK7 catalytic activity – biochemical, TCAMS antimalarial set, Kinase-Glo luminescence (AID 1159587). The settings on record: recombinant PfPK7, Kinase-Glo ATP depletion luminescence.
Sequence of Protein kinase 7 (PK7), Plasmodium falciparum 3D7 (PF3D7_0213400) (Q7YTF7 1-343): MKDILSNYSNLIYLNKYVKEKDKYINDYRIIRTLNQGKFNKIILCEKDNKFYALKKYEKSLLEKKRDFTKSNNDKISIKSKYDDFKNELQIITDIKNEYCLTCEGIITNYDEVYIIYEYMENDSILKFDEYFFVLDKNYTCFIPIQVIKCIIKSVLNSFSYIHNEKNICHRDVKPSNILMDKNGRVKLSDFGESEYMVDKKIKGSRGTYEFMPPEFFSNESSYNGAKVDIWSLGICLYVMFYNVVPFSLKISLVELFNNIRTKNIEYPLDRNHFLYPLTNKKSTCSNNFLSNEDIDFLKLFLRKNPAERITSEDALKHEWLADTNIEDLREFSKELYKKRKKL
In assay [8] the target is Calcium-dependent protein kinase 4 (Plasmodium falciparum (isolate 3D7)) (UniProt Q8IBS5). The assay can be described thus: PfCDPK4 kinase inhibitors, biochemical, TCAMS library (AID 1159588; cut-off not given, nearly all actives have IC50 up to about 0.91 µM). The settings on record: recombinant PfCDPK4, Kinase-Glo ATP depletion luminescence.
Sequence of Calcium-dependent protein kinase 4 (Plasmodium falciparum (isolate 3D7)) (Q8IBS5 whole entry, looked up): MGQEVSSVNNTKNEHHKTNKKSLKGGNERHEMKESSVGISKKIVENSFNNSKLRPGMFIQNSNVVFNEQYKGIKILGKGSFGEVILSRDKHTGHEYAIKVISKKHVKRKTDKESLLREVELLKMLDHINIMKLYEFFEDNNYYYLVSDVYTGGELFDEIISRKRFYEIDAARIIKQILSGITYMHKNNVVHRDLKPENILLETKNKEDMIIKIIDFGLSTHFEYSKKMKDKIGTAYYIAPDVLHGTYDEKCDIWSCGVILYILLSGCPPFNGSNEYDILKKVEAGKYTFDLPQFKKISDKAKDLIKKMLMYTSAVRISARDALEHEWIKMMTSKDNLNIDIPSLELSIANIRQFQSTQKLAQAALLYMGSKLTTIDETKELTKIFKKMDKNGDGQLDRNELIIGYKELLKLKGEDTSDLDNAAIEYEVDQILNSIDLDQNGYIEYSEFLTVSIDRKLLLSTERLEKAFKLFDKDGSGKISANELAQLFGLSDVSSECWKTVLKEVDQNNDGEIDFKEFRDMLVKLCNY

As to `COc1ccc(Cn2c(=O)[nH]c3cc(C(=O)NC4CCN(Cc5ccccc5)CC4)ccc3c2=O)cc1`, the values for the growth inhibition in assay [1] and in assay [4] were 45% and 97% (active), respectively. In addition, the inhibition in assay [2] is 10%; in assay [3] it was -7%. Moreover, the result in assay [5], in assay [6], in assay [7] and in assay [8] was inactive.
Turning to `O=C(Nc1ccccc1O)C1CCN(c2ncnc3cc(-c4ccc(F)cc4)sc23)CC1`, the values for the growth inhibition in assay [1] and in assay [4] were 94% (active) and 97% (active), respectively. Moreover, the inhibition in assay [2] was 10%; in assay [3], 4%. Further, the result in assay [5], in assay [6], in assay [7] and in assay [8] was inactive.
In the case of `CCOc1c(N2CCN(CCCCNC(=O)c3ccc(NC(=O)c4ccc(Cl)cc4)cc3)CC2)ccc2ccccc12`, the figures for the growth inhibition in assay [1] and in assay [4] were 45% and 100% (active), respectively. Moreover, the inhibition in assay [2] was 18%; in assay [3], 0%. Moreover, the result in assay [5], in assay [6], in assay [7] and in assay [8] was inactive.
Take `CCc1c(CCNCCCCCCNCCc2ccc([N+](=O)[O-])cc2)ccc(O)c1O`: the growth inhibition in assay [1] was 23%; in assay [4], 94% (active). The inhibition in assay [2] is 5%; in assay [3], -1%. Further, the outcome in assay [5], in assay [6], in assay [7] and in assay [8] was inactive.
`COCCn1c(Sc2ncnc3sccc23)nc2ccccc21`: the growth inhibition is 72% (active) in assay [1] and 95% (active) in assay [4]. In addition, the inhibition is -8% in assay [2] and -6% in assay [3]. The outcome in assay [5], in assay [6], in assay [7] and in assay [8] was inactive.
`c1ccc(-c2nc3ccccc3[nH]2)c(Nc2ccnc3cc(-c4nccs4)ccc23)c1`: the values for the growth inhibition in assay [1] and in assay [4] were 98% (active) and 101% (active), respectively. For the same compound, the inhibition in assay [2] was -4%; in assay [3], 3%. In addition, the result in assay [5], in assay [6], in assay [7] and in assay [8] was inactive.
Take `Cc1cc(N2CCCC2)nc(Nc2ccc(NC(=O)COc3ccccc3)cc2)n1`: the growth inhibition in assay [1] was 86% (active); in assay [4], 101% (active). The inhibition in assay [2] is 43%; in assay [3], 4%. Moreover, the result in assay [5], in assay [6], in assay [7] and in assay [8] was inactive.
On to `CC(C)Oc1cc2c(cc1NS(=O)(=O)c1ccc(-c3cccs3)cc1)CCN(C)CC2`, for which the growth inhibition in assay [1] was 9%; in assay [4], 88% (active). The values for the inhibition in assay [2] and in assay [3] were 9% and -4%, respectively. In addition, the result in assay [5], in assay [6], in assay [7] and in assay [8] was inactive.
For the compound `OC(CNC1CCCCC1)Cn1c2ccc(I)cc2c2cc(I)ccc21` (stereo not given), the values for the growth inhibition in assay [1] and in assay [4] were 93% (active) and 100% (active), respectively. Further, the inhibition was 10% in assay [2] and 2% in assay [3]. Besides, the result in assay [5], in assay [6], in assay [7] and in assay [8] was inactive.
Take `CCc1c(CCNCCCCCCNC(C)Cc2ccc3c(c2CC)OCO3)ccc(OC)c1OC` (stereo not given): the growth inhibition in assay [1] is 64% (active); in assay [4], 101% (active). Besides, the inhibition is 100% (active) in assay [2] and 0% in assay [3]. The result in assay [5], in assay [6], in assay [7] and in assay [8] was inactive.
As to `CN(C)Cc1cccc(-c2ccc(NC(=O)c3ccc4c(=O)n(CC5CCCO5)cnc4c3)cc2)c1` (stereo not given), the growth inhibition was 14% in assay [1] and 97% (active) in assay [4]. In addition, the inhibition was 28% in assay [2] and 0% in assay [3]. The outcome in assay [5], in assay [6], in assay [7] and in assay [8] was inactive.
`Cc1ccc(C(=O)NCC2CCN(c3ccc(C(F)(F)F)cc3NC(=O)c3ccco3)CC2)cn1`: the growth inhibition in assay [1] was 73% (active); in assay [4] it was 91% (active). Besides, the inhibition in assay [2] was 9%; in assay [3], 0%. Moreover, the result in assay [5], in assay [6], in assay [7] and in assay [8] was inactive.
As for `CCCCN1C(=O)[C@H]2CC(=O)CC(C3CCCCC3)[C@H]2C1=O` (stereo not given in full), the growth inhibition in assay [1] is 1%; in assay [4], 97% (active). In addition, the results for the inhibition in assay [2] and in assay [3] were -1% and -5%, respectively. The outcome in assay [5], in assay [6], in assay [7] and in assay [8] was inactive.
In the case of `CN1CCN(CCCN(Cc2ccc(-c3cccc(CNC4CCCC4)c3)cc2)C(=O)Nc2ccccc2)CC1`, the growth inhibition was 76% (active) in assay [1] and 92% (active) in assay [4]. Also, the inhibition is 28% in assay [2] and -3% in assay [3]. Also, the outcome in assay [5], in assay [6], in assay [7] and in assay [8] was inactive.
Turning to `O=C(Nc1cccc(F)c1)NC1CCN(CCCCCNC(=O)[C@@H]2C[C@H]2c2ccc(Cl)c(Cl)c2)CC1`, the growth inhibition is 12% in assay [1] and 101% (active) in assay [4]. Besides, the inhibition in assay [2] was 41%; in assay [3] it was 4%. Besides, the outcome in assay [5], in assay [6], in assay [7] and in assay [8] was inactive.
Take `OC1CCN(c2cc(-c3ccccn3)nc(-c3ccccn3)n2)CC1`: the growth inhibition is 97% (active) in assay [1] and 83% (active) in assay [4]. Further, the inhibition is 43% in assay [2] and -2% in assay [3]. For the same compound, the result in assay [5], in assay [6], in assay [7] and in assay [8] was inactive.
For the compound `COc1ccc(-c2cccc(NC(=O)c3ccc(C#N)cc3)c2)cc1CN1CCCC1`, the growth inhibition in assay [1] is 15%; in assay [4], 98% (active). Further, the inhibition was 30% in assay [2] and -5% in assay [3]. Also, the result in assay [5], in assay [6], in assay [7] and in assay [8] was inactive.
Consider `CCc1ccc(C(=O)NC(=O)c2ccccc2O)cc1`, for which the growth inhibition in assay [1] was 84% (active); in assay [4] it was 95% (active). In addition, the inhibition in assay [2] is -4%; in assay [3] it was 1%. For the same compound, the outcome in assay [5], in assay [6], in assay [7] and in assay [8] was inactive.
Turning to `O=C(Nc1ccc(CCNC2=NCCN2)cc1)Nc1ccc(CCNC2=NCCN2)cc1`, the growth inhibition in assay [1] was 66% (active); in assay [4], 90% (active). For the same compound, the inhibition in assay [2] was 6%; in assay [3], 4%. Further, the outcome in assay [5], in assay [6], in assay [7] and in assay [8] was inactive.
Turning to `COCCn1c(C)nc2ccccc2c1=O`, the growth inhibition in assay [1] is 67% (active); in assay [4], 89% (active). Moreover, the inhibition in assay [2] and in assay [3] was -3% each time. Moreover, the outcome in assay [5], in assay [6], in assay [7] and in assay [8] was inactive.
